Results filed as inconclusive are left out. Activity calls are given as the source filed them. Calls follow the shape of the dose curve; as a rule, active = well fitted inhibition curve with a large enough effect; inconclusive = small, poorly fitted or top-dose-only effect; inactive = no such curve, though single readings can be large or run the other way.
test system: Zika virus NS2B-NS3 protease (linked construct); test: Primary screen NINDS Rhodamine qHTS for Zika virus inhibitors (AID 1347160); conditions: purified NS2B-NS3 protease, Rhodamine110 substrate fluorescence; series mostly up to 57.1 µM; activity change, negative = inhibition: at the top concentration; also: nearly all actives have a fitted effect of over 55% in size
Procedure, shortened: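 Each compound, titrated, sat 15 min with 25 nM linked protease before 1.5 microM Rhodamine110 substrate went in. Fluorescence gain over the next 15 min, in pH 8.0 Tris with Tween 20, gave Hill-fitted curves.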
% is scaled to controls: 0 for no effect and ±100 for the full control effect.

**Q.** Which “activity change, negative = inhibition” value does the source give for `CS(=O)(=O)c1ccc(-c2nnc(/C=C/c3nnc(-c4ccc(C#N)cc4)o3)n2-c2ccccc2Cl)nc1` here?
**A.** Its value is -0.306% (inactive).

**Q.** With `COC(=O)CC(O)CC(O)/C=C/c1c(C)ccc2c1C(O)CC(C)C2` (stereo unspecified) as the molecule, how does the “activity change, negative = inhibition” value read?
**A.** The value was -2.72% [at 33.1 µM] (inactive).

**Q.** `CC(=O)O[C@H]1[C@H](O[C@H]2[C@@H]3C=CO[C@@H](O[C@@H]4O[C@H](CO)[C@@H](O)[C@H](O)[C@H]4O)[C@@H]3[C@@]3(CO)O[C@@H]23)O[C@@H](C)[C@H](OC(=O)/C=C/c2ccccc2)[C@H]1OC(=O)/C=C/c1ccccc1` was tested. Which “activity change, negative = inhibition” value did it give?
**A.** Its value is -5.71% [at 15.1 µM] (inactive).

**Q.** For `O=C1CCC=CC1(O)C(=O)OCc1ccccc1O[C@@H]1O[C@H](CO)[C@@H](O)[C@H](O)[C@H]1O` (stereo partly specified), which “activity change, negative = inhibition” value is on record?
**A.** Its value is -14.7% [at 33.1 µM] (inactive).

**Q.** `COc1ccc([C@H]2CNC(=O)C2)cc1OC1CCCC1` was tested. Which “activity change, negative = inhibition” value did it give?
**A.** Its value is -17.8% (inactive).

**Q.** With `C=C1C[C@@]23CCC4[C@@](C)(CCC[C@@]4(C)C(=O)OC)C2CC[C@@H]1C3` (stereo partly specified) as the molecule, how does the “activity change, negative = inhibition” value read?
**A.** Its value is 4.66% [at 33.1 µM] (inactive).

**Q.** `COc1cc(C2Oc3c(OC)cc(CCCO)cc3C2CO)ccc1O[C@H]1O[C@H](C)[C@@H](O)[C@H](O)[C@@H]1O` (stereo partly specified) was tested. Which “outcome” value did it give?
**A.** The value was “inactive [at 33.1 µM]”.

**Q.** Which “activity change, negative = inhibition” value does the source give for `Cc1nc(C)c(-c2ccc(C3CCC(CC(=O)O)CC3)cc2)nc1C(N)=O` (stereo unspecified) here?
**A.** Its value is -1.54% (inactive).

**Q.** How did the “activity change, negative = inhibition” value turn out when `O=C(OC[C@H]1O[C@H](O[C@]2(CO)O[C@H](CO)[C@@H](O)[C@@H]2O)[C@H](O)[C@@H](O)[C@@H]1O)c1ccccc1` was run?
**A.** The value was 15% [at 33.1 µM] (inactive).

**Q.** For `CC(C)=CC/C=C(\C)[C@H]1CC[C@]2(C)[C@@H]1[C@H](O)C[C@@H]1[C@@]3(C)CC[C@H](O)C(C)(C)[C@@H]3[C@@H](O[C@@H]3O[C@H](CO)[C@@H](O)[C@H](O)[C@H]3O)C[C@]12C`, which “activity change, negative = inhibition” value is on record?
**A.** The value was -0.764% (inactive).

**Q.** How did the “outcome” value turn out when `CC1CC(C(O)C(C)(C)O)OC2CC3(C)C4(C)CCC5C(C)(C)C(=O)CCC5(C)C4CCC3(O)C12O` (stereo unspecified) was run?
**A.** The value was “inactive [at 33.1 µM]”.

Source: PubChem BioAssay (NCATS)
